# Measurements published in publication PMC4336329 (PLoS ONE, 2015).
# In all, about 310,000 compounds went through this assay and about 14,000 (4.5%) showed an effect of 50% or more. The effect is printed as a negative number. Many of the other results were omitted from the sample, so strong results are more common in it than they were.
# Molecular target: human ether-à-go-go-related gene (hERG) potassium channel (human, UniProt Q12809)
# Experiment: primary screen, population patch clamp on CHO cells stably expressing hERG; higher = less effect of the substance
# 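Note: peak tail current of the secondary pulse compared with the same well before compound.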
# human ether-à-go-go-related gene (hERG) potassium channel, sequence (Q12809 whole entry, looked up): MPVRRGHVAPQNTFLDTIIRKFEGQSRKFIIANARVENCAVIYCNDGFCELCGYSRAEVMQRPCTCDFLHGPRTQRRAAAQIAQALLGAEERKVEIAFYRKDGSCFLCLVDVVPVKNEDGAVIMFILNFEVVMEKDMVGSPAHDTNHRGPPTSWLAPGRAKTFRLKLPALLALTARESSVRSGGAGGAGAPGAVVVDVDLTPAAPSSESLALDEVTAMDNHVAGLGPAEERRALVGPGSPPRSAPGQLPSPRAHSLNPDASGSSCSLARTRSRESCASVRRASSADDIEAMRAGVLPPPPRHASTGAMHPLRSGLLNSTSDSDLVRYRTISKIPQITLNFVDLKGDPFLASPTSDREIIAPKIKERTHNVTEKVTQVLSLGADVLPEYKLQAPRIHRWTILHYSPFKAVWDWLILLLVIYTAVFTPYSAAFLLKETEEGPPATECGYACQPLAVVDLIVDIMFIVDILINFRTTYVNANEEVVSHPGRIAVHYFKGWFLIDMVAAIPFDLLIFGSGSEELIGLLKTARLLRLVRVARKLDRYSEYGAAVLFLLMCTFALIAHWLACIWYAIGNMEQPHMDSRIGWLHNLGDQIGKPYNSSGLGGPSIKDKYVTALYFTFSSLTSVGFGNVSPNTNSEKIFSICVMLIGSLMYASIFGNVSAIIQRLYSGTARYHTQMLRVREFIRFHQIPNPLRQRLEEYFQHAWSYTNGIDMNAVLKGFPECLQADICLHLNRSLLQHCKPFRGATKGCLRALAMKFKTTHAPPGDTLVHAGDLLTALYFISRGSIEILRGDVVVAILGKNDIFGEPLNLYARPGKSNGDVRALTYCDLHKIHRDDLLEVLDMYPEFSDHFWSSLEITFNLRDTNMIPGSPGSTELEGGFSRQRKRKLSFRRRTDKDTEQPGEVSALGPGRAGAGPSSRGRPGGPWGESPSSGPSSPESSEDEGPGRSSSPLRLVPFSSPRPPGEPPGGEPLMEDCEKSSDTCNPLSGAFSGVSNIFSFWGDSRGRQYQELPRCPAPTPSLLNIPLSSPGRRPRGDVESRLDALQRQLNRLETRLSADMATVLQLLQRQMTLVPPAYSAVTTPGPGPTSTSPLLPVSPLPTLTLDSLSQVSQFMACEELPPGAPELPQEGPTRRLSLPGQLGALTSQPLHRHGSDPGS
row,SMILES,"hERG current change (%, negative = inhibition) at 10uM"
1,CSc1ccc(CN2CCC(CO)(Cc3ccc(Cl)cc3)CC2)cc1,-81.3%
2,COc1ccc(N2CCC(CNC(=O)Nc3ccc(Cl)cc3)C2)cc1 (stereo not shown),11.5%
3,OCCN=C1CCCc2c1[nH]c1ccc(Cl)cc21,-18%
4,COc1ccc(C(CNC(=O)c2cccc(S(=O)(=O)Nc3ccccc3OC)c2)N2CCOCC2)cc1 (stereo not shown),-46.1%
5,CC1(C)OC(=O)N(c2ccccc2)C12C=Cc1cc(Br)ccc1O2 (stereo not shown),-14.4%
6,CC(C)n1c(N2CCN(CC(=O)NCc3cccs3)CC2)nc2ccccc21,-60.8%
7,CCOC(=O)c1ccc(NC(=O)CNC(=O)c2ccco2)cc1,13.8%
8,CCn1cc(CN2CCCC(C(=O)Nc3cccc(-c4cc5ccccc5[nH]4)c3)C2)c(C)n1 (stereo not shown),-14.4%
9,OC(COC(c1ccccc1)c1ccccc1)CN1CCCCC1 (stereo not shown),-62.9%
10,Cc1ccc(-n2nnnc2-c2ccco2)cc1,-2.37%
11,CC1=CC(C)C2COC(c3ccc[n+](C)c3)C1C2C.[I-] (stereo not shown),14.3%
12,CCCCOC(=O)c1ccc(NC(=O)C(=O)NCCN(CC)CC)cc1,-73.2%
13,Cc1ccc(S(=O)(=O)c2nc(NN(C)C)sc2Cl)cc1,-5.48%
14,Fc1cccc(CSc2nc3ncccc3[nH]2)c1,4.28%
15,O=c1oc2cc(OCc3c(F)c(F)c(F)c(F)c3F)ccc2cc1-c1ccccn1,14%
16,O=C(CSc1nc(-c2ccc(F)cc2)cs1)N1CCc2ccccc21,-1.23%
17,Cc1cc(CNC(=O)COc2ccc(C)c(C)c2)c2ccccc2n1,2.15%
18,O=C(CN1C(=O)c2ccccc2C1=O)N1CCN(c2nnc(-c3ccccc3)c3ccccc23)CC1,5.5%
19,COc1cc(/C=N/Nc2ccc(F)cc2F)cc(OC)c1O,-2.17%
20,Cc1occc1C(=O)N(C)CC1CCCN(CCc2ccccc2F)C1 (stereo not shown),-51.1%
21,Cc1ccccc1-n1nc2c(c1NC(=O)c1ccc(Br)o1)CSC2,-7.03%
22,O=S(=O)(NCCc1ccccc1)c1ccc(-n2cnnn2)cc1,-56.7%
23,COC(=O)/C(=C\Nc1ccccc1)NC(=O)c1ccc(Cl)cc1Cl,-17.2%
24,Cc1ccc(C2=Nc3cccnc3C(c3ccccc3)=NN2)cc1,0.802%
25,CC(O)c1nc2ccccc2n1CCCOc1ccccc1 (stereo not shown),-7.48%
26,CCOCc1c(C(=O)NC2CCCCCC2)oc2ccccc12,8.56%
27,CCCCCCCCCCOC(=O)Cn1c(COc2ccccc2)[n+](C)c2ccccc21.[Cl-],-76.1%
28,COc1ccccc1C(O)P(=O)(OCC(C)C)c1ccc(N(C)C)cc1 (stereo not shown),-0.204%

row,SMILES,"hERG current change (%, negative = inhibition) at 10uM"
1,CCCNC(=O)c1cc(-c2ccccc2)c(N2CCCCC2)s1,14.2%
2,O=C(CSc1ccccc1)N1CCN(S(=O)(=O)c2ccccc2F)CC1,-23.9%
3,CCCC(c1nnnn1Cc1cccs1)N1CCN(C2CCCC2)CC1.Cl (stereo not shown),-29%
4,CC(NC(=O)COC(=O)c1ccc(CO)cc1)C1CC2CCC1C2 (stereo not shown),7.65%
5,O=C(O)c1ccc(N2C(=O)c3cccc(Oc4ccc(Cl)cc4)c3C2=O)cc1,-80.7%
6,O=C1OC(c2ccc([N+](=O)[O-])cc2)=N/C1=C/N1CC2CC(C1)c1cccc(=O)n1C2 (stereo not shown),-55.1%
7,O=C(N/N=C\c1ccc(Cl)s1)c1cccs1,23.2%
8,COc1ccc(NC(=S)NCc2ccc3c(c2)cc(C)n3C)cc1,5.5%
9,COc1ccc(CSc2n[nH]c(C)n2)cc1[N+](=O)[O-],26.2%
10,Cc1ccc(C)c(OCc2cc(C(=O)N3CCOCC3)no2)c1,-3.82%
11,CC1CCN(c2ccc3nnc(CCC(=O)NCCCOC(C)C)n3n2)CC1,2.68%
12,COc1ccc(N2CCN(C(CNC(=O)C(=O)NC3CC3)c3ccco3)CC2)cc1 (stereo not shown),13.6%
13,COCc1cc(CN2CCCC(C(=O)c3cccc(C(F)(F)F)c3)C2)ccc1OC (stereo not shown),-63.1%
14,CC1CCC2(CC1)NC(=O)N(CC(=O)N1CCN(C(=O)c3cccs3)CC1)C2=O (stereo not shown),-9.44%
15,CC1(C)Cc2c(C#N)c(NCCc3ccccc3)nc(-c3ccco3)c2CO1,12.5%
16,O=C(CSc1nnnn1-c1ccc(O)cc1)Nc1ccc(N2CCOCC2)c(Cl)c1,-1.58%
17,COc1ccc(NC(=O)c2sc(NC(=O)COc3ccccc3)nc2C)cc1,1.76%
18,Cc1cc(C)c(NC(=O)COC(=O)c2c(C)noc2C)c(Cl)c1,13.8%
19,COc1ccccc1CN1CCN(C(=O)c2cccc3ccccc23)CC1,3.48%
20,Cc1sc2nc(-c3ccc(Br)cc3)oc(=O)c2c1C,13.3%
21,COc1ccc(Nc2nnc(-c3ccccc3)c3ccccc23)cc1C(=O)N1CCCCC1,-73%
22,Cc1nn(C)c2c(=O)c(=O)c2n(C)[nH]1,18%
23,OC(CNCc1ccc(F)cc1)(c1ccccc1)c1ccc(F)cc1 (stereo not shown),-33.8%
24,Cc1cccc(Oc2coc3cc(OC(=O)c4cncc(Br)c4)ccc3c2=O)c1,-5.03%
25,N#Cc1cn(CC(=O)N2CCCC2)c2ccccc12,8.6%
26,Cc1ccc(C)c(NC(=O)CN(C)C(=O)[C@@H](NC(=O)c2ccc(C(C)(C)C)cc2)C(C)C)c1,-16.5%
27,COc1ccc(N2CCN(c3cc(C)c4ccccc4n3)CC2)cc1,3.95%
